According to PubChem BioAssay (NCATS):
Inconclusive results are not listed. A number with no mark means an inactive call. The source made the active and inactive calls. Calls come from the whole dose curve; as a rule, active = well fitted inhibition curve with a large enough effect; inconclusive = small, poorly fitted or top-dose-only effect; inactive = flat fitted curve, though single readings scatter.

target: Ubiquitin carboxyl-terminal hydrolase 1 (Homo sapiens) (UniProt O94782); test: Inhibitors of USP1/UAF1: Pilot qHTS (AID 504865); conditions: purified USP1/UAF1, Ub-rhodamine cleavage fluorescence; series mostly up to 114 µM; activity change, negative = inhibition: at the top concentration; note: nearly all actives have a fitted effect of over 35% in size;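 for activity change, negative = inhibition: rhodamine fluorescence freed from ubiquitin-rhodamine substrate followed over time; top concentration of the series differs between compounds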
Sequence (O94782 whole entry, looked up): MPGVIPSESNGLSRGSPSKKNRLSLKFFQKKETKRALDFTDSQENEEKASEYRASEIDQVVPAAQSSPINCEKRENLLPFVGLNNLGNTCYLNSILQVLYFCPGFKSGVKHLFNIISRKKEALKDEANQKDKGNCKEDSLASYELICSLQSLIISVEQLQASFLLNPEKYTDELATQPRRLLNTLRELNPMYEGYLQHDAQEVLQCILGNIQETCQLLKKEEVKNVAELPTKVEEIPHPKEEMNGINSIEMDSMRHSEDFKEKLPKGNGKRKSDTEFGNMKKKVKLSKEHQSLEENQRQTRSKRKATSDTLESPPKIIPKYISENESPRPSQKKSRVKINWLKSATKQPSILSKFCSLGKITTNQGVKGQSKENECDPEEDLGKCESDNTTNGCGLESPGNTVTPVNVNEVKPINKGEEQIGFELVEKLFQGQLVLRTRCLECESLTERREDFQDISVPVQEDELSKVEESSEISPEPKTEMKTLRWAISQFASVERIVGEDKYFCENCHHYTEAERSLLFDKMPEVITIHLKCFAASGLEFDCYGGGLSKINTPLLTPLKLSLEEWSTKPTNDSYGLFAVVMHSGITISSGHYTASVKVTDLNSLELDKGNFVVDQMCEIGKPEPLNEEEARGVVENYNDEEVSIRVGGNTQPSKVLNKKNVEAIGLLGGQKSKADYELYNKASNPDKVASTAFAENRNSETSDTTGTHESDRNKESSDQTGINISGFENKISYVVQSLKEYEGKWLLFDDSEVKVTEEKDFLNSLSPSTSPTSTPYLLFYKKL
In short: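 1nM USP1/UAF1 + cpd, 15 min RT; start w/ Ub-Rho 150nM final; kinetic FL 480/540 nm, 6 reads q60 s. Buffer 50mM HEPES pH 7.8, 0.5mM EDTA, 1mM TCEP, 0.01% Tween-20, 0.1 mg/ml BSA.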
% is set by controls: 0 for no effect and ±100 for the full control effect; potency is the fitted concentration of half-maximal effect.

Structure (SMILES) | activity change, negative = inhibition | Potency
CN1C(=O)CN=C(c2ccccc2)c2cc([N+](=O)[O-])ccc21 | -1.64% | –
Nc1ccc(N)cc1 | -2.61% | –
CCS(=O)(=O)C(C)(C)S(=O)(=O)CC | -8.01% | –
CC(C)C(Br)C(=O)NC(N)=O (stereo not given) | 1.73% | –
OC(O)C(Cl)(Cl)Cl | -3.14% | –
N#Cc1nn(-c2c(Cl)cc(C(F)(F)F)cc2Cl)c(N)c1S(=O)C(F)(F)F (stereo not given) | -11.2% | –
COCC(=O)N(c1c(C)cccc1C)C(C)C(=O)OC (stereo not given) | -1.9% | –
C=CCOC(Cn1ccnc1)c1ccc(Cl)cc1Cl (stereo not given) | -6.91% | –
CC(Cc1ccccc1)NCc1ccccc1Cl (stereo not given) | -4.37% | –
CCNc1nc(Cl)nc(NCC)n1 | 2.69% | –
CC[C@H]1CN2CCc3cc(OC)c(OC)cc3[C@@H]2C[C@@H]1C[C@H]1NCCc2cc(OC)c(OC)cc21 | -1.56% | –
C[N+]1(CCC(C(N)=O)(c2ccccc2)c2ccccc2)CCCCC1 | 0.54% | –
C[C@]12CC[C@H]3[C@@H](CC=C4C[C@@H](O)CC[C@@]43C)[C@@H]1CC[C@@H]2O | 0.778% | –
CC(C)(O)C(Cl)(Cl)Cl | -4.62% | –
CN1C[C@@H](NS(=O)(=O)N(C)C)C[C@@H]2c3cccc4c3c(cn4C)C[C@H]21 | -8.11% | –
CCC1(c2ccccc2)CCC(=O)NC1=O (stereo not given) | -5.13% | –
CCN(CC)CCOC(=O)C(C)(c1ccccc1)c1ccccc1 | -9.74% | –
COc1ccc(CN2CCNCC2)c(OC)c1OC | -1.3% [at 54.9 µM] | –
CCOC(=O)NC(O)C(Cl)(Cl)Cl (stereo not given) | -4.17% | –
Cc1ccc(N=CN(C)C=Nc2ccc(C)cc2C)c(C)c1 | -13.2% | –
CN1CCc2cc(Cl)c(O)cc2[C@H]2c3ccccc3CC[C@@H]21 | -6.96% | –
C[N+](C)(C)CCOC(=O)C(O)(c1ccccc1)c1ccccc1 | -7.45% | –
NCc1cccnc1 | -1.34% | –
CN1C(=O)[C@@H](NC(=O)c2cc3ccccc3[nH]2)N=C(c2ccccc2)c2ccccc21 | -4.12% | –
CCCCCCCCCCCC[N+](C)(C)CCOc1ccccc1 | – | 79.4 µM (active)
NC(=O)OCCCc1ccccc1 | 2.19% | –
CC(C)[N+](C)(CCC(C(N)=O)(c1ccccc1)c1ccccc1)C(C)C | – | inactive
CC(C)NCC(O)c1ccc(N)c(C#N)c1 (stereo not given) | -4.02% | –
ClC1=C(Cl)C2(Cl)C(CBr)CC1(Cl)C2(Cl)Cl (stereo not given) | -8.32% | –
CCC1(CC)C(=O)NC(=O)NC1=O | -2.14% | –
